Test results taken from PMC8769072, “Proteome‐scale mapping of binding sites in the unstructured regions of the human proteome” (Molecular Systems Biology, 2022).

target: EPS15 121-215, P42566
Sequence (P42566 121-215): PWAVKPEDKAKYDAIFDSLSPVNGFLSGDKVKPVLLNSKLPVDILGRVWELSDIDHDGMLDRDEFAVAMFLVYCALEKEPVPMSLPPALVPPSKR

Row | Binder | selected by phage display
1 | SNPFMTGAPTGQFPTG [AGFG1, P52594] | confidence 3 (active)
2 | NPFSVHTATAVPSGKI [POLA1, P09884] | confidence 3 (active)
3 | NPFVPSMPAAPPTLPL [DENND1A, Q8TEH3] | confidence 2 (active)
4 | EFGPENPFRTQQMAAP [CDC40, O60508] | confidence 4 (active)
5 | GLNPFGDSTHAAAAAA [ZIC3, O60481] | confidence 2 (active)
6 | GGNPFASVGSSSSSGE [UBQLN2, Q9UHD9] | confidence 2 (active)
7 | NPFSVSNPNPLLPSPA [RBM20, Q5T481] | confidence 2 (active)
8 | DSPGLNASNPFTQLER [DLGAP5, Q15398] | confidence 2 (active)
9 | NPFLPYISDTGTTPPE [DRAM1, Q8N682] | confidence 4 (active)
10 | NPFLNGNVPVMPSLDE [SH3BP4, Q9P0V3] | confidence 4 (active)
11 | LNPFLTKSSGDVHLSI [PICALM, Q13492] | confidence 4 (active)
12 | LNPFEVLQIDPEVTDE [DNAJC8, O75937] | confidence 3 (active)
13 | NPFLVAAQDSETDYVT [RTN4, Q9NQC3] | confidence 2 (active)
14 | NPFSAAPAATTVVQTH [SAP130, Q9H0E3] | confidence 3 (active)
15 | TPSEAERWLEEVSQVA [NUMBL, Q9Y6R0] | confidence 3 (active)
16 | NPFTTLTDRELEEYRR [ADD1, P35611] | confidence 3 (active)
17 | TPLMNPFRLENVTVSE [TMEM114, B3SHH9] | confidence 4 (active)
18 | DMESDIRSWELFLSNV [TTC3, P53804] | confidence 2 (active)
19 | LNQGNPFIATSGPGHL [CHD7, Q9P2D1] | confidence 2 (active)
20 | VNPFAQETLFVGNDQV [TMEM108, Q6UXF1] | confidence 3 (active)
21 | NPFNSSKLPEGHSSQQ [SYTL2, Q9HCH5] | confidence 2 (active)
22 | ELTGEKFLEMANPNVA [MACF1, Q9UPN3] | confidence 2 (active)
23 | DVGLGINPFADGMGAF [ZIC1, Q15915] | confidence 3 (active)
24 | QSWLSATLSLATDTMR [MYO18B, Q8IUG5] | confidence 2 (active)
25 | QGRPVSVWDVLFSSYL [EPPK1, P58107] | confidence 3 (active)
26 | GNPFMGVSATAVSSSS [CHD8, Q9HCK8] | confidence 2 (active)

target: KEAP1 321-609, Q14145
Sequence (Q14145 321-609): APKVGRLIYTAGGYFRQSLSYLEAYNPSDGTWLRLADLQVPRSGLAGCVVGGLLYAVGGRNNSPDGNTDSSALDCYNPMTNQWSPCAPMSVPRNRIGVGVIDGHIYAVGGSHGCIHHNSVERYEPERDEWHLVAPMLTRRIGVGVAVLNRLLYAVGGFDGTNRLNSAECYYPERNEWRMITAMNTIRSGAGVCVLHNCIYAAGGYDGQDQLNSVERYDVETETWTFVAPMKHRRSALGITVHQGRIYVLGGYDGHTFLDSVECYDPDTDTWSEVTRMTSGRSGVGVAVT

Row | Binder | selected by phage display
27 | FALEYEADSGEVTSVI [C2orf68, Q2NKX9] | confidence 2 (active)
28 | REHNPESGEEVVTLLE [ZBED9, Q6R2W3] | confidence 2 (active)
29 | GGIIDPSTGERFPVTD [PLEC, Q15149] | confidence 4 (active)
30 | TTWLHPVTGEAVVTGH [PLEKHA5, Q9HAU0] | confidence 2 (active)
31 | VEKDKVTGETRVLSST [PALM, O75781] | confidence 2 (active)
32 | VLPDALTDGSDVVSDL [CFAP36, Q96G28] | confidence 2 (active)
33 | YDPVTGEWKSLAKLPE [KLHL24, Q6TFL4] | confidence 3 (active)
34 | LENNSETGELQPVLPE [TRIM37, O94972] | confidence 2 (active)
35 | TDELLRHPVTGEVVER [C6orf132, Q5T0Z8] | confidence 4 (active)
36 | FDAVTGEFTGMPEQWA [PAK1, Q13153] | confidence 3 (active)
37 | PINPSTGELSTSSSSN [MCC, P23508] | confidence 4 (active)
38 | PSPETGEAKRSAFVEV [PRDM8, Q9NQV8] | confidence 3 (active)

target: KPNA4 68-487, O00629
Sequence (O00629 68-487): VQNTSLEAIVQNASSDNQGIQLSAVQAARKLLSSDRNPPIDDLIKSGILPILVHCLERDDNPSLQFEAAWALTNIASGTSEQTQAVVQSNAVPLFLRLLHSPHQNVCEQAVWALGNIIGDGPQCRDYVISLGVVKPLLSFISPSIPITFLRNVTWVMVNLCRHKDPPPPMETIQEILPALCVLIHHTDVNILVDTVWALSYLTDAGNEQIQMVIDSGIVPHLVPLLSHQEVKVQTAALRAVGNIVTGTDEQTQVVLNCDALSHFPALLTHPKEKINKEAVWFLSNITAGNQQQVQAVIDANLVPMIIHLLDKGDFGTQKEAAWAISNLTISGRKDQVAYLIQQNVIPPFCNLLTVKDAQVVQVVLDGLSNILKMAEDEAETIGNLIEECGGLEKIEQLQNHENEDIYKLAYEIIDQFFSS

Row | Binder | selected by phage display
39 | LESKRPRLEQVSDSHF | confidence 2 (active)
40 | RGLKRSLSEMEIGMVV [SRF, P11831] | confidence 2 (active)
41 | AIKRGYDDLQTIVPTA [MLX, Q9UH92] | confidence 2 (active)
42 | WKRDSSGNKIMHPVSG [NUDT9, Q9BW91] | confidence 2 (active)
43 | DLKRRLDSITSSQSSA [KDR, P35968] | confidence 2 (active)
44 | HEISLKRSYESVEGNI | confidence 3 (active)
45 | VHTTSKRPRLDPVLAD [FAM90A22P, A8MWA6] | confidence 2 (active)
46 | SLAPVKRTYEQMEFPL [ADNP, Q9H2P0] | confidence 3 (active)
47 | GLKRPASQDFEYLQEE [NRK, Q7Z2Y5] | confidence 2 (active)
48 | SPTILGKRSYEQHNGV [MTA1, Q13330] | confidence 2 (active)
49 | KRPHQEFGISSQGAYL [PDE3B, Q13370] | confidence 2 (active)
50 | ELKRKLEQEQKLVEVL [MKL2, Q9ULH7] | confidence 3 (active)
51 | AEQSKRPRLEVGHQGV [EP400, Q96L91] | confidence 3 (active)
52 | EDSIEPPHKRLALSSE [DMTF1, Q9Y222] | confidence 3 (active)
53 | MSSSPVKRQRMESALD [TALDO1, P37837] | confidence 3 (active)
54 | ELKRIKTEDGEGIVIA [FOXK2, Q01167] | confidence 2 (active)
55 | GKRPYEAIEAGKAFRY [ZNF471, Q9BX82] | confidence 2 (active)
56 | GVKRTYSEVYPGQQYL [ZMIZ2, Q8NF64] | confidence 3 (active)
57 | KRPRYDDTVKINSMGG [ZNF318, Q5VUA4] | confidence 3 (active)
58 | ESPSVKRMRLSEGWAT [MEF2C, Q06413] | confidence 2 (active)
59 | DHQFPAKRPRLSEPQG [HJURP, Q8NCD3] | confidence 2 (active)
60 | AGVKRSAAEMYGSVTE [HNRNPC, P07910] | confidence 3 (active)

target: MAP1LC3A 2-121, Q9H492

Row | Binder | selected by phage display
61 | GPDSFTVLGNSMPSVF [BCL9, O00512] | confidence 4 (active)
62 | WTDLENSIVSVERMQD [ABCC6, O95255] | confidence 3 (active)

target: MAP1LC3B 2-119, Q9GZQ8

Row | Binder | selected by phage display
63 | GPDSFTVLGNSMPSVF [BCL9, O00512] | confidence 3 (active)
64 | WTDLENSIVSVERMQD [ABCC6, O95255] | confidence 2 (active)
